# Inconclusive results are not listed. Where a call stands in place of a potency, no number is given. Calls of active or inactive are those of the source. Unless noted, calls come from the whole dose curve; as a rule, active = well fitted curve in the direction sought with a large enough effect in the repeat runs; inconclusive = weak or mixed curves; inactive = no such curve, though single readings can be large; an effect the other way counts as inactive or inconclusive.
# Legend:
# [1] = qHTS assay for small molecules that induce genotoxicity in human embryonic kidney cells expressing luciferase-tagged ATAD5 (AID 651632); conditions: HEK293T ATAD5-luciferase induction, 16 h; series mostly up to 83.3 µM; note: nearly all actives have a fitted effect of over 15% in size
# Method in brief: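 Luminescent reporter readout, HEK293T ATAD5-luc line: 16 hr drug exposure (37C, 5% CO2) followed by Amplite, 30 min RT.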
# [2] = qHTS assay for small molecule agonists of the p53 signaling pathway - cell viability (AID 651633; calls by dose curve; note: nearly all actives have a fitted effect of over 30% in size; note: potency is the fitted concentration of half-maximal effect); conditions: p53RE-bla HCT-116 viability, ATP luminescence, 16 h; series mostly up to 83.3 µM
# Method in brief: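 p53RE-bla cells were treated with compound for 16 hours at 37 C. Cytotoxicity was then measured as CellTiter-Glo luminescence after 30 min at room temperature.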
# [3] = qHTS assay for small molecules that induce genotoxicity in human embryonic kidney cells expressing luciferase-tagged ATAD5 - cell viability (AID 651634; calls by dose curve; note: nearly all actives have a fitted effect of over 25% in size; note: potency is the fitted concentration of half-maximal effect); conditions: HEK293T ATAD5-luc cells viability, CellTiter-Fluor, 15.5 h; series mostly up to 83.3 µM
# Method in brief: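 Viability read: CellTiter-Fluor fluorescence, 30 min at 37C. Cells: HEK293T, luciferase-tagged ATAD5. Exposure: 15.5 hr, 37C, 5% CO2, compound or DMSO vehicle.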
# [4] = qHTS assay for small molecule disruptors of the mitochondrial membrane potential - cell viability (AID 720634; calls by dose curve;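 note: human HepG2 liver cancer cells; nearly all actives have a fitted effect of over 20% in size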); conditions: HepG2 viability, ATP luminescence (CellTiter-Glo), 1 h; series mostly up to 83.2 µM
# Method in brief: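 HepG2, 1 hr compound, 37 C. ATP luminescence via CellTiter-Glo, 30 min RT, same well as m-MPI.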
# [5] = qHTS assay for small molecule disruptors of the mitochondrial membrane potential (AID 720635); conditions: HepG2 mitochondrial membrane potential, Mito-MPS dye ratio; series mostly up to 83.2 µM; note: potency is the fitted concentration of half-maximal effect
# Method in brief: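 HepG2 cells exposed to compound 1 hr at 37C, then Mito-MPS dye 30 min. Ratio read of aggregate (540/590 nm) versus monomer (490/535 nm) fluorescence.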
# [6] = qHTS assay to test for compound auto fluorescence at 590 nm (red) in HepG2 cells (AID 720674); conditions: HepG2 autofluorescence, red 540/590 nm, 1 h; series mostly up to 91.3 µM
# Method in brief: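 Fluorescence at 590 nm emission following 540 nm excitation was recorded from HepG2 wells one hour after compound transfer, with DMSO-only wells as vehicle and Rose Bengal sodium equivalency as the scale.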
# [7] = qHTS assay to test for compound auto fluorescence at 590 nm (red) in HEK293 cells (AID 720679); conditions: red autofluorescence 540/590 nm; series mostly up to 91.3 µM
# Method in brief: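 Using HEK293 cells at 2,000 per well, the screen added 23 nL of each compound after cell attachment and incubated overnight (37C, 5% CO2). The plate reader then captured red-label fluorescence, Ex/Em 540/590nm.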
# [8] = qHTS assay to test for compound auto fluorescence at 535 nm (green) in HEK293 cells (AID 720680); conditions: green autofluorescence 485/535 nm; series mostly up to 91.3 µM
# [9] = qHTS assay to test for compound auto fluorescence at 460 nm (blue) in HEK293 cell free culture (AID 720681); conditions: cell-free medium, autofluorescence 405/460 nm (blue); series mostly up to 91.3 µM
# Method in brief: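 Compounds were added to cell-free DMEM with 10% FBS and fluorescence read directly. The blue channel used 405 nm excitation and 460 nm emission, with triamterene as the reference fluorophore.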
# [10] = qHTS assay to test for compound auto fluorescence at 535 nm (green) in HEK293 cell free culture (AID 720682); conditions: cell-free medium, green autofluorescence 485/535 nm; series mostly up to 91.3 µM
# Method in brief: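 Compounds were pin-transferred into cell-free DMEM with 10% FBS, and green fluorescence was read at excitation 485 nm and emission 535 nm. Intensities were expressed as fluorescein-equivalent values.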
# [11] = qHTS assay to test for compound auto fluorescence at 590 nm (red) in HEK293 cell free culture (AID 720683); conditions: cell-free medium autofluorescence, Ex540/Em590 red; series mostly up to 91.3 µM
# Method in brief: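 Cell-free wells of DMEM with 10% FBS received compound, and intrinsic fluorescence was read at excitation/emission 540/590 nm. Values expressed as equivalence to Rose Bengal sodium.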
# [12] = qHTS assay to test for compound auto fluorescence at 590 nm (red) in HepG2 cell free culture (AID 720684); conditions: cell-free medium autofluorescence, red 540/590 nm; series mostly up to 91.3 µM
# Method in brief: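 Compounds are added to culture medium (MEM, 10% FBS) lacking cells, then fluorescence is read at excitation 540 nm, emission 590 nm, with Rose Bengal sodium as the equivalency standard.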
# [13] = qHTS assay to test for compound auto fluorescence at 460 nm (blue) in HepG2 cell free culture (AID 720685); conditions: Cell-free culture medium, blue autofluorescence 405/460 nm; series mostly up to 91.3 µM
# Method in brief: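 Compound (23 nL) or DMSO pinned into cell-free MEM with 10% FBS; blue fluorescence read at 405/460 nm excitation/emission, expressed as auto-fluorescence equivalency to triamterene.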
# [14] = qHTS assay to test for compound auto fluorescence at 535 nm (green) in HepG2 cell free culture (AID 720686); conditions: Cell-free medium, green autofluorescence 485/535 nm; series mostly up to 91.3 µM
# [15] = qHTS assay to test for compound auto fluorescence at 460 nm (blue) in HepG2 cells (AID 720687); conditions: autofluorescence 405/460 nm, 1 h; series mostly up to 91.3 µM
# Method in brief: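 HepG2 cells in MEM with 10% FBS, attached overnight at 37 C, were exposed to compound or DMSO for 1 hr at 37 C, 5% CO2. Blue fluorescence was read at 405/460 nm, with triamterene as reference fluorophore.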
# [16] = biological target: Glucocorticoid receptor (Homo sapiens) (UniProt P04150); test: qHTS assay to identify small molecule agonists of the glucocorticoid receptor (GR) signaling pathway (AID 720691; active = well fitted activation curve with a large enough effect in the signal ratio in the repeat runs, not every such curve was filed as active; the % refers to the signal ratio); conditions: GR-bla HeLa, beta-lactamase reporter ratio, 18 h; series mostly up to 62.4 µM
# Sequence of Glucocorticoid receptor (Homo sapiens) (P04150 whole entry, looked up): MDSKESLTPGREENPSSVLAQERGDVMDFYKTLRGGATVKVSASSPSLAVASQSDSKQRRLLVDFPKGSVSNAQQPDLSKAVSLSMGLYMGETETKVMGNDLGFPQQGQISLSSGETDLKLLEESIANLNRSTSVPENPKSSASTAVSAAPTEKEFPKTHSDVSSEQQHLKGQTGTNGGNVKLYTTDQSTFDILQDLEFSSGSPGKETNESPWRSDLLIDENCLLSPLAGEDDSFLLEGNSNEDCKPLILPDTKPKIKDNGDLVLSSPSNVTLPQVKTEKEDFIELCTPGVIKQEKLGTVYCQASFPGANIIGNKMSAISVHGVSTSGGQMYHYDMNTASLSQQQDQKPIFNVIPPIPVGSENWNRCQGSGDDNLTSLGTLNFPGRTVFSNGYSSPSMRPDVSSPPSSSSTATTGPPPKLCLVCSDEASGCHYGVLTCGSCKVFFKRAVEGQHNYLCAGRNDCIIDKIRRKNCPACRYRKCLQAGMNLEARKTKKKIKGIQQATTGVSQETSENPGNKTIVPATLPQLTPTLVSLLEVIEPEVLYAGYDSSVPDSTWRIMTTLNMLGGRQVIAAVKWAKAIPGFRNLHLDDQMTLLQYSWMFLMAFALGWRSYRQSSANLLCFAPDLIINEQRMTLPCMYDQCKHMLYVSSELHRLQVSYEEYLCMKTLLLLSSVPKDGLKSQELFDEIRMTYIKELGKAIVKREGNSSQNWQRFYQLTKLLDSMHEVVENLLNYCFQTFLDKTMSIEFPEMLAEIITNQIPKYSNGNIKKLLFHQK
# Method in brief: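 qHTS in GR-bla HeLa cells: 4 h settling at 37 C/5% CO2, 18 h compound incubation at 37 C, 2 h LiveBLAzer B/G FRET substrate at room temperature, fluorescence intensity measured.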
# [17] = qHTS assay to test for compound auto fluorescence at 535 nm (green) in HepG2 cells (AID 720675); conditions: green autofluorescence 485/535 nm, 1 h; series mostly up to 91.3 µM
# [18] = qHTS assay to test for compound auto fluorescence at 460 nm (blue) in HEK293 cells (AID 720678); conditions: blue autofluorescence 405/460 nm; series mostly up to 91.3 µM
# Method in brief: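 Measured: blue fluorescence (Ex 405/Em 460 nm) of compound-treated HEK293 cells, incubated overnight at 37C with 5% CO2 and scaled to triamterene equivalents.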
# [19] = biological target: Glucocorticoid receptor (Homo sapiens) (UniProt P04150); test: qHTS assay to identify small molecule antagonists of the glucocorticoid receptor (GR) signaling pathway (AID 720692; active = well fitted inhibition curve with a large enough effect in the signal ratio in the repeat runs, not every such curve was filed as active; the % refers to the signal ratio); conditions: GR-bla HeLa, beta-lactamase FRET ratio, dexamethasone-stimulated, 18 h; series mostly up to 58.5 µM
# Method in brief: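 Inhibition of glucocorticoid signalling is measured in HeLa cells with a GRE-controlled beta-lactamase reporter; cells are co-treated with compound and 5 nM dexamethasone (final) for 18 h before FRET substrate readout.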
Structure (SMILES),Potency [1],Potency [2],Potency [3],Potency [4],Potency [5],Potency [6],Potency [7],Potency [8],Potency [9],Potency [10],Potency [11],Potency [12],Potency [13],Potency [14],Potency [15],Potency [16],Potency [17],Potency [18],Potency [19]
CCCC[P+](C)(CCCC)CCCC,inactive,inactive,inactive,inactive,13.9 µM (active),inactive,inactive,inactive,inactive,inactive,inactive,inactive,inactive,inactive,inactive,inactive,–,–,–
Cc1c(F)c(N2CCNC(C)C2)cc2c1c(=O)c(C(=O)O)cn2C1CC1 (stereo not drawn),inactive,inactive,inactive,inactive,–,inactive,inactive,inactive,inactive,inactive,–,inactive,inactive,inactive,inactive,inactive,inactive,inactive,inactive
O=C(O)c1cc(O)c2ccccc2c1O,inactive,30.6 µM (active),inactive,–,–,inactive,inactive,inactive,inactive,inactive,inactive,inactive,inactive,inactive,inactive,–,–,inactive,–
CC1(C)CCC[C@]2(C)[C@H]3CCO[C@]3(C)CC[C@@H]12,inactive,inactive,inactive,inactive,–,inactive,inactive,inactive,inactive,inactive,inactive,inactive,inactive,inactive,inactive,inactive,inactive,inactive,–
CCCCCC/C=C\CCCCCCCC(=O)O,inactive,inactive,inactive,inactive,–,inactive,inactive,inactive,inactive,inactive,inactive,inactive,inactive,inactive,inactive,–,–,inactive,–
CC[N+](CC)(CC)CCOc1ccc(/C=C/c2ccccc2)cc1,inactive,inactive,inactive,inactive,inactive,inactive,inactive,inactive,inactive,inactive,inactive,inactive,–,inactive,inactive,inactive,–,inactive,inactive
Cc1cc(-n2nc3ccc(Cl)cc3n2)c(O)c(C(C)(C)C)c1,inactive,inactive,inactive,inactive,inactive,inactive,inactive,inactive,inactive,inactive,inactive,inactive,inactive,–,inactive,inactive,–,inactive,inactive
Cc1c(C)c([N+](=O)[O-])c(C(C)(C)C)c([N+](=O)[O-])c1C,inactive,inactive,inactive,–,30.6 µM (active),inactive,inactive,inactive,inactive,inactive,inactive,inactive,inactive,inactive,inactive,–,inactive,inactive,–
COc1ccc2cc1Oc1ccc(cc1)C[C@H]1c3c(cc4c(c3Oc3cc5c(cc3OC)CCN(C)[C@@H]5C2)OCO4)CCN1C,inactive,inactive,29.8 µM (active),inactive,–,inactive,inactive,inactive,inactive,inactive,inactive,inactive,inactive,–,inactive,inactive,–,–,inactive
C=CCCC(=O)/C=C/C1C(C)=CCCC1(C)C (stereo not drawn),inactive,–,inactive,inactive,61.1 µM (active),inactive,inactive,inactive,inactive,inactive,inactive,inactive,–,–,inactive,inactive,inactive,inactive,inactive
CCCCCCCCCCCCOC(=O)c1ccc(O)cc1,inactive,inactive,inactive,–,3.46 µM (active),inactive,inactive,inactive,inactive,inactive,–,inactive,inactive,inactive,inactive,–,–,inactive,–
C=C(C)c1cccc(C(=C)C)c1,inactive,inactive,inactive,inactive,inactive,inactive,inactive,inactive,inactive,inactive,inactive,inactive,inactive,inactive,inactive,inactive,–,inactive,inactive
S=C([S-])NCCNC(=S)[S-].S=C([S-])NCCNC(=S)[S-].[Mn+2].[Zn+2],inactive,inactive,inactive,inactive,–,inactive,inactive,inactive,inactive,inactive,inactive,inactive,inactive,inactive,inactive,inactive,inactive,–,–

# Reference: PubChem BioAssay (Tox21)
